Bioassay records as filed in PubChem BioAssay.
MARV entry inh: Marburg virus entry inhibition; Marburg virus pseudotyped entry inhibition, cell reporter; Potency, µM (titrated, usually from 37.8 µM), actives largely listed as inhibitors; hit rate 1.8% among 300,000; calls by dose curve; tested in HEK293 cells
Lassa entry inh: blocks Lassa virus binding to or entry into cells; Lassa virus pseudotype entry inhibition, cell reporter; Potency, µM (top dose mostly 37.9 µM), usual class: inhibitors; hit rate 1.2% among 300,000; AID 540256; calls by dose curve; tested in HEK293 cells; note: nearly all actives have a fitted effect of over 50% in size
HCV inhibitor: blocks hepatitis C virus; hit rate 3.4% among 340,000; Huh7.5.1 HCVcc-Cre infection, luciferase reporter, 44 h; Potency, µM (top dose mostly 41.8 µM), most hits filed as inhibitors; active = well fitted inhibition curve with a large enough effect; inconclusive = small, poorly fitted or top-dose-only effect, or another doubt; inactive = no such curve, though single readings can be large or run the other way
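Infectious HCV cell culture screen: compound-treated cells (1,000/well, pre-plated 4 h) are infected with HCVcc-Cre at roughly 0.5 moi and grown 44 h. Infection is quantified by luciferase signal after 15 min substrate incubation at room temperature.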
Vaccinia Venus: vaccinia inhibition (Venus reporter); Vaccinia virus Venus reporter expression, fluorescence; hit rate 0.46% among 330,000; Potency, µM (titrated, usually from 36.5 µM), usual class: inhibitors; calls by dose curve; tested in A549 cells; note: nearly all actives have a fitted effect of over 30% in size
Vaccinia mCherry: vaccinia inhibition (mCherry reporter); Vaccinia virus mCherry reporter infection, fluorescence; Potency, µM (titrated, usually from 36.5 µM), usual class: inhibitors; hit rate 0.63% among 310,000; AID 720579; calls by dose curve; tested in A549 cells; note: nearly all actives have a fitted effect of over 35% in size
Hits are given with their value; i = inactive; ? = inconclusive; nt = not tested or not shown. This is a sample that favours compounds with a hit; in the whole collection about 4.6% have one here.

SMILES | MARV entry inh | Lassa entry inh | HCV inhibitor | Vaccinia Venus | Vaccinia mCherry
CCCOC(=O)c1ccc(Oc2c(-c3ccc(O)cc3O)n[nH]c2C)cc1 | i | ? | ? | ? | nt
c1ccc(-c2[nH]ncc2-c2ccnc(-c3ccc(OCCN4CCOCC4)cc3)c2)nc1 | nt | i | nt | nt | nt
CC[C@]12c3[nH]c4cc(-c5ccco5)ccc4c3CCN1C(=O)[C@@H](CC(=O)NC/C=C(\C)CCC=C(C)C)C[C@@H]2C(=O)N1CCN(C(=O)C2CC2)CC1 | nt | nt | 16µM | ? | ?
CCN(CC)C(=O)CSc1nc2sc3c(c2c(=O)n1CCCOC)CCC3 | i | i | i | i | i
COc1ccc(CCNc2oc(Cc3ccccc3)nc2C#N)cc1OC | ? | i | 10µM | i | i
CN(C)c1cccc(C(=O)OCCNC(=O)c2cccc(S(=O)(=O)N3CCOCC3)c2)c1 | nt | nt | 10µM | nt | nt
CC1CCN(CCCNC(=O)c2ccc3c(Cl)c4c(nc3c2)CCCC4)CC1 | 10µM | ? | 8.9µM | i | i
O=C(CNCc1ccc(Cl)cc1)Nc1cc(S(=O)(=O)N2CCCC2)ccc1Cl | ? | i | 7.9µM | i | i
COc1ccc(C(=O)Nc2ccc(C3=NNC(=O)CC3C)cc2NC(=O)c2ccc(OC)cc2)cc1 (configuration not stated) | ? | i | 10µM | i | ?
COc1ccc(/C=C\C(=O)c2c(O)ccc3c(C)cc(=O)oc23)cc1OC | ? | ? | 10µM | ? | i
CN(CCOc1ccc(Cl)cc1)C(=O)c1cccc(S(=O)(=O)N2CCN(c3ccccc3)CC2)c1 | nt | nt | 3.5µM | nt | nt
CC(C)(C)c1ccc(C(=O)NCc2ccc(Cl)cc2)cc1 | i | i | i | ? | i
C/C(=N\NC(=O)c1cccc(Br)c1)c1ccccn1 | 4.5µM | ? | ? | ? | ?
COCCN1C(=O)NC(c2ccccc2)C(C(=O)OC)=C1C (configuration not stated) | i | nt | nt | nt | nt
Cc1ccc2cccc(OCCCOc3ccccc3F)c2n1 | nt | nt | 10µM | nt | nt
O=C(N/N=C\C=C\c1ccc([N+](=O)[O-])o1)c1cccs1 | ? | ? | ? | ? | 10µM
Cc1cccc(C)c1OC[C@H](O)CNS(=O)(=O)c1ccccc1C(=O)N1CCOCC1 | i | nt | nt | nt | nt
CC(=O)c1c(C)[nH]c(C(=O)OCC(=O)Nc2cc(S(=O)(=O)N3CCCC3)ccc2Cl)c1C | ? | ? | 1.4µM | i | i
CCCCN=C1NN=C(c2ccc3c(c2)OCCO3)CS1 | ? | 7.94µM | i | i | i
CCC1CN2CCc3cc(OC)c(OC)cc3C2CC1CC1NCCc2c1[nH]c1ccc(O)cc21 (configuration not stated) | 0.22µM | 0.5µM | ? | 5.6µM | ?
COc1ccc(S(=O)(=O)N2CCCCCC2)cc1C(=O)N(C)CCOc1ccc(Cl)cc1 | ? | 18µM | ? | i | i
Cc1cccc(N2CCN(C(=O)CN3C(=O)COc4ccc(S(=O)(=O)N5CCCC5)cc43)CC2C)c1 (configuration not stated) | i | i | nt | i | i
NNC(=O)c1cc(-c2cccs2)nc2ccccc12 | nt | nt | i | nt | nt
CCc1ccc2oc(C(=O)NCc3ccncc3)c(C)c2c1 | i | i | 11.2µM | nt | nt
Cc1nnc(N2C(=O)c3oc4ccccc4c(=O)c3C2c2ccc(Cl)cc2)s1 (configuration not stated) | nt | i | nt | i | i
SMILES | MARV entry inh | Lassa entry inh | HCV inhibitor | Vaccinia Venus | Vaccinia mCherry
O=C(NC(NC(=S)Nc1ccccc1)C(Cl)(Cl)Cl)c1cccc(Cl)c1 (configuration not stated) | ? | ? | 11µM | ? | ?
CC(=O)c1c(C)[nH]c(C(=O)OCC(=O)Nc2cccc(S(=O)(=O)N3CCCC3)c2)c1C | ? | ? | ? | i | i
CCN1CCN(CC(=O)Nc2cc(S(=O)(=O)N3CCCCC3)ccc2Cl)CC1 | ? | i | i | i | i
CC(C)(C)c1ccc(OCC(=O)N/N=C/c2ccc(N3CCOCC3)cc2)cc1 | i | 0.092µM | i | i | i
C/C(=N\NC(=O)c1cc2c(s1)CCC(C)C2)c1ccc[nH]1 (configuration not stated) | nt | nt | i | nt | nt
Cc1cc(C)c2c(C)c(C(=O)NCc3ccncc3)oc2c1 | i | i | 2µM | nt | nt
Cn1c(=N)n(CC(=O)O)c2ccccc21 | i | i | i | i | nt
COc1ccc(Nc2ncnc3c2cnn3Cc2ccc(C)cc2)cc1 | ? | ? | 11µM | i | ?
Nc1nc2[nH]c(=S)[nH]c2c(=O)[nH]1 | nt | nt | nt | i | i
Fc1ccc(/C=C/c2nccc3ccccc23)cc1 | nt | nt | nt | i | ?
Cn1c(N)c(C(=O)COC(=O)c2ccccc2C(=O)c2ccc(Cl)c([N+](=O)[O-])c2)c(=O)n(C)c1=O | 11µM | ? | 11µM | ? | ?
CN(Cc1ccc(Cl)cc1Cl)C(=O)c1cccc(S(=O)(=O)N2CCN(c3ccccc3)CC2)c1 | ? | ? | 13µM | i | i
COc1ccc(C2=C(C)C(=NCCCN3CCN(c4cc(Cl)ccc4C)CC3)NS2(=O)=O)cc1 | i | i | nt | ? | ?
C/C(=N/NC(=O)c1ccncc1)c1ccc(NC(=O)c2ccccc2)cc1 | nt | nt | i | nt | nt
COc1cccc(NC(=O)Cn2c(=O)n(CC(=O)NCc3ccc(C)cc3)c(=O)c3sccc32)c1 | i | i | nt | ? | ?
COc1ccc(-n2c(N3CCN(C)CC3)nc3sc4c(c3c2=O)CCCCC4)cc1 | i | i | 13µM | nt | nt
CCc1cccc2sc(N3CCN(C(=O)c4ccc([N+](=O)[O-])o4)CC3)nc12 | 5µM | ? | ? | ? | ?
Cc1nnc(N2CCOCC2)c2nn(-c3ccccc3)c(C)c12 | i | ? | i | i | i
Cn1c(-c2ccccc2)cnc1SCC(=O)N1CCCCC1 | ? | 3.5µM | i | i | nt
Cc1c(Cl)cccc1N1C(=O)[C@@H]2[C@H](ON(c3ccccc3)[C@H]2c2cccnc2)C1=O | i | nt | nt | nt | nt
O=C(OCCOc1ccccc1)c1cccc(S(=O)(=O)N2CCOCC2)c1 | i | i | i | i | i
O=C(c1cccc(F)c1F)N1CCOc2ccc(CN3CCC(Oc4cccnc4)CC3)cc2C1 | nt | nt | nt | i | i
O=C(N/N=C/c1ccc(N2CCOCC2)cc1)c1ccccc1OCCOc1ccccc1 | ? | ? | 8.9µM | i | i
COc1ccc(NC(=O)CC2C(=O)N(c3cccc(OC)c3)C(=O)N2CCC(C)C)cc1 (configuration not stated) | i | i | i | nt | nt
O=C(Cc1ccc(Cl)cc1)NO | nt | nt | nt | i | i
SMILES | MARV entry inh | Lassa entry inh | HCV inhibitor | Vaccinia Venus | Vaccinia mCherry
COc1ccccc1NS(=O)(=O)c1ccc(C(=O)N2CCN(c3ccccn3)CC2)cc1 | ? | i | 11µM | i | ?
Cc1ccc(Cl)cc1N1CCN(C(=O)C2CCN(S(=O)(=O)c3c(C)nn(C)c3C)CC2)CC1 | ? | ? | 11µM | i | i
COc1ccc(C(CC(C)=O)c2c(O)c3ccccc3oc2=O)cc1OC (configuration not stated) | nt | nt | nt | i | i
CCn1c(=N)n(CC(O)COc2ccccc2)c2ccccc21 (configuration not stated) | nt | i | nt | i | i
O=C(CN1CCN(c2ccc(O)cc2)CC1)Nc1ccc2c(c1)OCCCO2 | nt | nt | 6.3µM | nt | nt
Cc1ccc2cccc(OCCOCCOc3ccccc3Br)c2n1 | i | i | ? | i | i
COc1ccc(C(=O)N/N=C(\C)c2ccccn2)cc1OC | 6.3µM | 5.6µM | ? | ? | 2.2µM
COc1ccc(CNC(=O)C(=O)NCC(c2cccs2)S(=O)(=O)c2ccc(C)cc2)cc1 (configuration not stated) | nt | i | nt | i | i
CCCC(=O)NC(c1ccc(C)cc1)c1ccc2cccnc2c1O (configuration not stated) | 2.8µM | ? | 3.5µM | ? | ?
